From PubChem BioAssay (EPA / NIEHS)
The source made the active and inactive calls. How the source made its calls: active means hit-call score of the fitted dose curve at least 0.9, where 1 is the maximum; inactive means score below 0.9.

Key:
[1] = ATG_CRE_CIS: Attagene CIS-FACTORIAL HepG2 Assay for human cAMP Responsive Element (CRE) binding protein 3 (AID 2282926); details: HepG2 CRE cis-reporter, Attagene multiplexed mRNA; actives raise or lower the signal
In short: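 Transfected HepG2 were treated for 24 hours, then RNA was extracted and reporter cDNA amplified with sequence-specific primers. Labelled fragments were separated by capillary electrophoresis, and the CRE signal was fitted bidirectionally with DMSO as baseline.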

[2] = molecular target: CCAAT/enhancer-binding protein beta (Homo sapiens) (UniProt P17676); assay: ATG_C_EBP_CIS: Attagene CIS-FACTORIAL HepG2 Assay for human CCAAT/Enhancer Binding Protein (C/EBP) beta (AID 2282927); details: HepG2 Attagene cis-factorial transcription factor reporter; actives raise or lower the signal
In short: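 Transiently transfected HepG2 (MRTU library, endogenous TF-driven promoters); 24 h dosing; total RNA → oligo(dT) RT → PCR → 6-FAM primer extension → HpaI digest → CE; fit bidirectionally vs DMSO.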

[3] = ATG_CMV_CIS: Attagene CIS-FACTORIAL HepG2 Assay for human CMV (Internal Marker) (AID 2282928); details: HepG2 CMV promoter reporter, transcription factor profiling; actives raise or lower the signal;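 further: endpoint acts as a background internal control marker rather than a target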
In short: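 Cell system: HepG2, transiently transfected multiple reporter units under cis promoters. Exposure: 24 h. Detection: RT-PCR, FAM labeling, HpaI digestion, capillary electrophoresis. Analysis: bidirectional, DMSO baseline.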

[4] = ATG_DR4_LXR_CIS: Attagene CIS-FACTORIAL HepG2 Assay for human Liver X Receptor (LXR), DR4 submotif (AID 2282929); details: HepG2 Attagene DR4 cis-reporter, mRNA transcription; actives raise or lower the signal
In short: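 HepG2 cells transiently transfected with cis-promoter-driven multiplexed reporter units (DR4 element) were dosed for 24 h. Reporter mRNA was quantified by RT-PCR, fluorescent primer extension, HpaI digestion and capillary electrophoresis; bidirectional fitting versus DMSO baseline.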

[5] = ATG_AP_1_CIS: Attagene CIS-FACTORIAL HepG2 Assay for human Activator Protein 1 (AP-1) (AID 2282931); details: HepG2 Attagene cis-factorial AP-1 reporter mRNA; actives raise or lower the signal
In short: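 HepG2 cells transiently transfected with cis-element-driven multiplex reporter units; 24 h compound exposure. Reporter mRNA quantified by RT-PCR, FAM-labelled fragments resolved by capillary electrophoresis; bidirectional fit versus DMSO baseline.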

[6] = ATG_AP_2_CIS: Attagene CIS-FACTORIAL HepG2 Assay for human Activator Protein 2 (AP-2) (AID 2282932); details: HepG2 AP-2 cis-reporter, Attagene transcription factor profiling; actives raise or lower the signal
In short: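 Multiplexed mRNA reporter assay in HepG2: cis-regulated units report endogenous factor activity after 24 h treatment. Fluorescence from capillary electrophoresis of RT-PCR products gives the signal, with DMSO as baseline.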

[7] = ATG_BRE_CIS: Attagene CIS-FACTORIAL HepG2 Assay for human Bone Morphogenetic Protein (BMP) Response Element (BRE) (AID 2282933); details: HepG2 BMP response element reporter, Attagene transcription factor profiling; actives raise or lower the signal
In short: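 Transient MRTU transfection of human HepG2 liver cells; 24 h compound treatment; total RNA isolated, reverse-transcribed, PCR-amplified, 6-FAM labelled, HpaI-cut, capillary electrophoresis. DMSO = negative control/baseline, bidirectional fit.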

[8] = molecular target: Transcription factor E2F1 (Homo sapiens) (UniProt Q01094); assay: ATG_E2F_CIS: Attagene CIS-FACTORIAL HepG2 Assay for human E2F Transcription Factor 1 (AID 2282935); details: HepG2 Attagene cis-reporter, E2F reporter RNA transcripts; actives raise or lower the signal
In short: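 Measures reporter transcript levels via RT-PCR with capillary electrophoresis detection in HepG2 cells harboring cis-regulated reporter units; 24 h post-dose; bidirectional curve fitting with DMSO as baseline.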

[9] = ATG_E_Box_CIS: Attagene CIS-FACTORIAL HepG2 Assay for human Enhancer Box (E-box) (AID 2282936); details: HepG2 E-box cis-reporter transcription, actives raise or lower the signal
In short: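 First, HepG2 cells receive multiple cis-regulated reporter constructs by transient transfection. Next, chemicals are applied for 24 h. Finally, reporter mRNA is quantified via RT-PCR and capillary electrophoresis, with DMSO as baseline.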

[10] = ATG_M_61_CIS: Attagene CIS-FACTORIAL HepG2 Assay for M61 Transcription Factor (Internal Marker) (AID 2282937); details: HepG2 Attagene CIS-FACTORIAL M61 internal marker reporter; actives raise or lower the signal
In short: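 HepG2 cells transiently transfected with cis-element-driven multiple reporter transcription units, dosed for 24 h. Reporter mRNA measured by RT-PCR, 6-FAM primer-extension labelling, HpaI digestion and capillary electrophoresis; bidirectional fit versus DMSO baseline.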

[11] = ATG_EGR_CIS: Attagene CIS-FACTORIAL HepG2 Assay for human Early Growth Response 1 (EGR1) (AID 2282938); details: HepG2 Attagene CIS-FACTORIAL EGR reporter mRNA; actives raise or lower the signal
In short: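 HepG2 cells transiently transfected with cis-promoter-driven multiplexed reporter transcription units; reporter mRNA measured 24 h after compound dosing by RT-PCR, 6-FAM primer extension, HpaI digestion and capillary electrophoresis. Bidirectional fit versus DMSO baseline.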

[12] = ATG_M_19_CIS: Attagene CIS-FACTORIAL HepG2 Assay for M19 Transcription Factor (Internal Marker) (AID 2282939); details: HepG2 Attagene CIS-FACTORIAL M19 internal marker reporter; actives raise or lower the signal
In short: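 Transfect HepG2 with MRTU reporter library → dose chemical, 24 h → isolate total RNA, reverse-transcribe with oligo(dT) → PCR, 6-FAM label, HpaI cut (2 h, 37 C) → capillary electrophoresis. Bidirectional fit vs DMSO.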

[13] = ATG_Ets_CIS: Attagene CIS-FACTORIAL HepG2 Assay for human Erythroblast Transformation Specific (ETS) (AID 2282941); details: HepG2 ETS cis-reporter transcription, actives raise or lower the signal
In short: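 After transient cis-reporter transfection, HepG2 cells receive test chemical for 24 h. Reporter mRNA levels, measured by RT-PCR and capillary electrophoresis fluorescence, are analysed bidirectionally relative to the DMSO baseline.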

[14] = molecular target: Hepatocyte nuclear factor 3-beta (Homo sapiens) (UniProt Q9Y261); assay: ATG_FoxA2_CIS: Attagene CIS-FACTORIAL HepG2 Assay for human Forkhead box A2 (FOXA2) (AID 2282942); details: HepG2 cis-reporter transcription factor activity, 24 h; actives raise or lower the signal
In short: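 HepG2 cells transiently transfected with multiple cis-regulated reporter transcription units, dosed for 24 h. Reporter mRNA measured by RT-PCR, 6-FAM labelling, HpaI digestion and capillary electrophoresis; bidirectional fitting against DMSO baseline.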

[15] = ATG_FoxO_CIS: Attagene CIS-FACTORIAL HepG2 Assay for human Forkhead box O (FoxO) (AID 2282943); details: HepG2 Attagene cis-reporter, FoxO element, mRNA; actives raise or lower the signal
In short: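 Read-out: fluorescence of 6-FAM-labelled reporter cDNA fragments resolved by capillary electrophoresis. Transiently transfected HepG2 cells were dosed for 24 h; activity fitted in both directions relative to DMSO controls.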

[16] = ATG_GATA_CIS: Attagene CIS-FACTORIAL HepG2 Assay for human GATA Binding Protein (AID 2282944); details: HepG2 GATA cis-element reporter, Attagene multiplex mRNA; actives raise or lower the signal
In short: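 Transient MRTU transfection, HepG2, 24 h compound exposure. Total RNA → oligo(dT) RT → PCR → 6-FAM primer extension → HpaI cut → CE. Bidirectional fit vs DMSO.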

[17] = ATG_GLI_CIS: Attagene CIS-FACTORIAL HepG2 Assay for human Zinc Finger Protein GLI1 (AID 2282945); details: HepG2, Attagene cis-factorial reporter mRNA, GLI element; actives raise or lower the signal
In short: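 Transiently transfected HepG2 cells report endogenous transcription factor activity via cis-element-driven reporter units. After 24 h compound exposure, reporter mRNA was measured by RT-PCR with capillary electrophoresis; bidirectional fitting against DMSO baseline.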

[18] = molecular target: Aryl hydrocarbon receptor (Homo sapiens) (UniProt P35869); assay: ATG_Ahr_CIS: Attagene CIS-FACTORIAL HepG2 Assay for human Aryl Hydrocarbon Receptor (Ahr) (AID 2282930); details: HepG2 AhR cis-factorial reporter transcription; actives raise or lower the signal
In short: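 Read-out: reporter mRNA quantified by RT-PCR with fluorescent primer extension and capillary electrophoresis. Human HepG2 liver cells carried transfected cis-promoter reporter units and were exposed to chemical for 24 h; gain or loss fitted relative to DMSO.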

[19] = molecular target: Retinoic acid receptor alpha (Homo sapiens) (UniProt P10276); assay: ATG_DR5_RAR_CIS: Attagene CIS-FACTORIAL HepG2 Assay for human Retinoic Acid Receptor Alpha (RARE), DR5 submotif (AID 2282934); details: HepG2 Attagene cis-factorial RARE DR5 reporter, mRNA; actives raise or lower the signal
In short: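 Read-out: DR5-driven reporter transcript measured by RT-PCR, 6-FAM primer extension, HpaI digest and capillary electrophoresis. Human HepG2 liver cells carry transiently transfected cis-element reporter constructs; dosing lasts 24 h. Gain or loss of signal fitted against DMSO baseline.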

Measured: outcome

Chain of CCAAT/enhancer-binding protein beta (Homo sapiens) (P17676 whole entry, looked up): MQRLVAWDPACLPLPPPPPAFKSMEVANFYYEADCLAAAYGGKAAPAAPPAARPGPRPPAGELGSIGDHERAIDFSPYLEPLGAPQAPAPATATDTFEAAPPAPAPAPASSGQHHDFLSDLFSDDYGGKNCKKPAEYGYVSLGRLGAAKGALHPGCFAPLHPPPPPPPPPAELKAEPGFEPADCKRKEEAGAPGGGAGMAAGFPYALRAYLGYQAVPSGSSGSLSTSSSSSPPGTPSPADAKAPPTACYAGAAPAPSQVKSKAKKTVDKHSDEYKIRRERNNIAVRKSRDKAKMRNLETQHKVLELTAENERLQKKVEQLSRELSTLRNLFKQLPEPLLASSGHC
Chain of Transcription factor E2F1 (Homo sapiens) (Q01094 whole entry, looked up): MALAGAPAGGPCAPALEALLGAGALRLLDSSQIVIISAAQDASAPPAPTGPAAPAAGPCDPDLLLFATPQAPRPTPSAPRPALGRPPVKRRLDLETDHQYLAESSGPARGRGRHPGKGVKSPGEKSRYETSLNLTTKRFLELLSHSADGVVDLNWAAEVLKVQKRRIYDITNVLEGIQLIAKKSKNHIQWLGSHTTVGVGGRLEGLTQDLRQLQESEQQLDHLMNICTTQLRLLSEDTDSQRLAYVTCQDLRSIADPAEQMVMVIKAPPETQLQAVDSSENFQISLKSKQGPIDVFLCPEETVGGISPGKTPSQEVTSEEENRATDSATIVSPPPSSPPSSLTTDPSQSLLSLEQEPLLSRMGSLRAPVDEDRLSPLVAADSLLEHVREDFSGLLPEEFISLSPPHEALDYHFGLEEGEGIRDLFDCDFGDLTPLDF
Chain of Hepatocyte nuclear factor 3-beta (Homo sapiens) (Q9Y261 whole entry, looked up): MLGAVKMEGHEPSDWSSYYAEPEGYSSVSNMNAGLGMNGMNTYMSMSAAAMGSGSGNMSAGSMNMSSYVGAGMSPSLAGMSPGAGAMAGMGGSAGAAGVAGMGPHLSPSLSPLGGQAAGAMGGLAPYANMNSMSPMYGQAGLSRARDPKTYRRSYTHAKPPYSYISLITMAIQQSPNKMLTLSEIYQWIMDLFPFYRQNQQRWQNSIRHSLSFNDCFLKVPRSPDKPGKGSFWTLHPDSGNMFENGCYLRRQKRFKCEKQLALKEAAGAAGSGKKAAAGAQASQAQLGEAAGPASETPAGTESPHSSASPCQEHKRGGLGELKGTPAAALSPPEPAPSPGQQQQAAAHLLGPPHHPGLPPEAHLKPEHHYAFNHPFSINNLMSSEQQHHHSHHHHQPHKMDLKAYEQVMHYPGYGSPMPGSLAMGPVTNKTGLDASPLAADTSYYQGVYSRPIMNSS
Chain of Aryl hydrocarbon receptor (Homo sapiens) (P35869 whole entry, looked up): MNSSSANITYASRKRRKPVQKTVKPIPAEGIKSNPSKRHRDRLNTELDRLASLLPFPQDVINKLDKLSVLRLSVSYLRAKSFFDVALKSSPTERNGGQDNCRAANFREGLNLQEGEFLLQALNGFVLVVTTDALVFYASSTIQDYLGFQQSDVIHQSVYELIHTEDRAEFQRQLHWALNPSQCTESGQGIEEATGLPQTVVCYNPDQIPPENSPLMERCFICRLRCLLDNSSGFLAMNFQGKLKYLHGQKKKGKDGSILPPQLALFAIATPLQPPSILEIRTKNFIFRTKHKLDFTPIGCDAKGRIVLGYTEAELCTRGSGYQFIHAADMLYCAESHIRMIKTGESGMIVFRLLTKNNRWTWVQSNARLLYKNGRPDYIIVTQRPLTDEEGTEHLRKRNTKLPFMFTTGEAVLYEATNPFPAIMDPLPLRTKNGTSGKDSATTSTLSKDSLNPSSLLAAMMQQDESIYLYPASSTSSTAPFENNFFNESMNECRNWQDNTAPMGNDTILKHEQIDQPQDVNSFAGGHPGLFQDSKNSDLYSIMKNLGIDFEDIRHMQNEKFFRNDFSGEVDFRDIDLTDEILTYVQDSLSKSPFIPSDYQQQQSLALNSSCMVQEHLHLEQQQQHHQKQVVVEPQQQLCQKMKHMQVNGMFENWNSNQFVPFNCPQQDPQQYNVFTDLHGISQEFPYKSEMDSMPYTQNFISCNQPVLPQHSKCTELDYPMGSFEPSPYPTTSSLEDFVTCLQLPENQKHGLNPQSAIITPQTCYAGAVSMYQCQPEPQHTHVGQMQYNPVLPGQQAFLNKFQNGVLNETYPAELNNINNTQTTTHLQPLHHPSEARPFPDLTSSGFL
Chain of Retinoic acid receptor alpha (Homo sapiens) (P10276 whole entry, looked up): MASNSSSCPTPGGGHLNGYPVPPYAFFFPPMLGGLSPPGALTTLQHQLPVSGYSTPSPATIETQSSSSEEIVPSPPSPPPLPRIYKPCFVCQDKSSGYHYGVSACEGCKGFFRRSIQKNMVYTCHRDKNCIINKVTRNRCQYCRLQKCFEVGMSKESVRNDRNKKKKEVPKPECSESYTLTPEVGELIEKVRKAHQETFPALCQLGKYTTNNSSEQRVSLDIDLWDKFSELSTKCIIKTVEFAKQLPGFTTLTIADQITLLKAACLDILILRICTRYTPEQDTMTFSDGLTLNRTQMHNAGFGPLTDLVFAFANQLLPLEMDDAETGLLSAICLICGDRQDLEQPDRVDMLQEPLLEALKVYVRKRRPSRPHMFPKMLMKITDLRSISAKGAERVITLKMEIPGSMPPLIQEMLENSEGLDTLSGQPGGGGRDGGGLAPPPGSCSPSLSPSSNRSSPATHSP

CCCCO
not listed: [18] | [19]
inactive: all other assays above

O=C(O)c1cccc([N+](=O)[O-])c1
not listed: [11] | [18] | [19]
inactive: all other assays above

O=S(=O)(O)NC1CCCCC1
not listed: [3] | [4] | [5] | [7]
inactive: all other assays above

CC(O)C(C)O (stereo not drawn)
not listed: [3] | [19]
inactive: all other assays above

O=C[C@@H](O)[C@H](O)[C@H](O)CO
not listed: [3] | [7] | [9]
inactive: all other assays above

COc1cccc(OC)c1
not listed: [3] | [4] | [19]
inactive: all other assays above

CCCc1ccccc1O
not listed: [4] | [18] | [19]
inactive: all other assays above
